What all share (assay type): functional
The subject of test [1] is Plasmodium falciparum. Nature of the test: GSK_TCMDC: Inhibition of Plasmodium falciparum 3D7 in whole red blood cells, using parasite LDH activity as an index of growth. Test compounds present at 2uM.
Test [2] concerns Plasmodium falciparum. Nature of the test: GSK_TCMDC: Inhibition of Plasmodium falciparum Dd2 in whole red blood cells, using parasite LDH activity as an index of growth. Test compounds present at 2uM.
For the next test, the system named is HepG2. Nature of the test: GSK_TCMDC: Percent inhibition of human HepG2 cell line. Test compounds present at 10uM.

Where “and” joins values, the source holds several entries; their conditions need not be identical. Equal entries are not always repeated.

As to `CC1=C(C(=O)NC2CCC(CN3CCC(c4c[nH]c5ccccc45)CC3)CC2)Cc2ccccc21` (configuration not stated), the Inhibition is 97% and 99% in the test with Plasmodium falciparum [1]; 15% and 24% with Plasmodium falciparum [2]; 41% and 37% with HepG2.
For `CC(C)CNCc1ccc(-c2cccc(CN(C(=O)CCC3CCCC3)C3CCN(Cc4ccccc4)CC3)c2)cc1.O=C(O)C(F)(F)F`, the Inhibition in the test on Plasmodium falciparum [1] came out at 100%; in the test on Plasmodium falciparum [2], 92%; in the test with HepG2, 62%.
For `C[C@H](Cc1ccc(OCCCCCCOc2ccccc2)cc1)NC[C@H](O)c1cccc(Cl)c1.Cl`, in that order: 93%, 99% and 21%.
`CC(Cc1ccc(NC(=O)[C@H](C)NCCc2cccc(Cl)c2)cc1)NCCc1cccc(Cl)c1.Cl` (some centres not stated): the Inhibition in the test with Plasmodium falciparum [1] is 100%; in the test with Plasmodium falciparum [2] it was 54%; with HepG2 it was 99%.
For `Cc1[nH]c2ccccc2c1C1=CCN(CCN2CCOc3c(Br)cccc3C2=O)CC1`, in that order: 97%, 76% and 15%.
For `CO/C=C(/C(=O)OC)c1ccccc1Oc1cc(Oc2ccccc2C#N)ncn1` [AZOXYSTROBIN], in that order: 98%, 98% and 7%.
For `CC(C)/C(=C(/F)CN1C(=O)C(NC(=O)c2cc3ccccc3[nH]2)C(=O)N(c2ccccc2)c2ccccc21)c1ccccc1` (configuration not stated), in that order: 98%, 82% and 7%.
In the case of `CC(C)CNCc1cccc(-c2cccc(CN(C(=O)c3cccs3)C3CCN(Cc4ccccc4)CC3)c2)c1.O=C(O)C(F)(F)F`, the Inhibition was 90% in the test on Plasmodium falciparum [1], 36% in the test with Plasmodium falciparum [2] and 14% with HepG2.
`CC[C@H]1CN2CC[C@H]1C[C@@H]2[C@@H](O)c1cc(Cl)nc2ccc(OC)cc12`: the Inhibition in the test on Plasmodium falciparum [1] came out at 98%; with Plasmodium falciparum [2], 82%; in the test with HepG2, 0%.

A word on the Inhibition: it is how much of the control response was suppressed.

The record behind these values is ChEMBL document CHEMBL1157539, “Thousands of chemical starting points for antimalarial lead identification” (Nature, 2010).
